# This excerpt belongs to a sample that is enriched for hits.
# 12-LOX inh – inhibitors of human 12S-lipoxygenase ALOX12 | P18054 | purified 12hLO, xylenol orange hydroperoxide absorbance | Potency, µM (titrated, usually from 108 µM), most hits filed as inhibitors | 580,000 compounds, 1.1% hits | AID 1671190
# Target sequence (P18054 whole entry, looked up): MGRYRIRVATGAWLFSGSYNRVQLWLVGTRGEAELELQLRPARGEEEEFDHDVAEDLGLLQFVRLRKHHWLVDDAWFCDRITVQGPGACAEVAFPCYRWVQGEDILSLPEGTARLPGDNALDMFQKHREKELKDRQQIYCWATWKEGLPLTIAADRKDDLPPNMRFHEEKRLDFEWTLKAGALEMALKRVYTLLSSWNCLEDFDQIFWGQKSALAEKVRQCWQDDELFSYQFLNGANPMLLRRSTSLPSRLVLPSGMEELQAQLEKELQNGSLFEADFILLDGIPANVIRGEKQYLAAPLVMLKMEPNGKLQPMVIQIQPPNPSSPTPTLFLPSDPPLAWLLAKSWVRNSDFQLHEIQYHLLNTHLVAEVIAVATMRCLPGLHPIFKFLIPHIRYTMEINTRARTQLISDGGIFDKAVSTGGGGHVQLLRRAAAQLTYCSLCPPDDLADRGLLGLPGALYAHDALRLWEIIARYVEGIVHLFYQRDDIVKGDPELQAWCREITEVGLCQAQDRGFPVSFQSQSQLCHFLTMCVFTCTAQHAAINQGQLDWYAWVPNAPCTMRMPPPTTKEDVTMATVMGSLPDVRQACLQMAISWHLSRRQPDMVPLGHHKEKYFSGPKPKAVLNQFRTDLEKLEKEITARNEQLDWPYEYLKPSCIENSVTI
#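 Purified human 12hLO at 150 nM in 25 mM Hepes, 0.01% Triton X-100, pH 7.0, preincubated 15 min at room temperature with compound. Reaction started with 40 uM arachidonic acid, 30 min at room temperature. Hydroperoxide measured by Fe-xylenol orange, 573/405 nm absorbance ratio.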
# TDP1 cell noCPT – qHTS for Inhibitors of human tyrosyl-DNA phosphodiesterase 1 (TDP1): qHTS in cells in absence of CPT. DT40 Tdp1-/- hTDP1 cells, no CPT, ATP luminescence, 48 h. Potency, µM (doses to about 46.2 µM), hits mostly inhibitors. 420,000 compounds, 15% hits; also: nearly all actives have a fitted effect of over 55% in size
#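 Luminescent ATP content (CellTiter-Glo) served as the growth readout. Knockout chicken DT40 cells expressing human TDP1 were exposed to compounds without camptothecin for a minimum 48 hr at 37 °C.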
# HT1080 IDH1KD tx – toxicity to HT-1080 IDH1 knockdown cells (counter line); AID 686971; 360,000 compounds, 2% hits; Potency, µM (highest dose often 46.1 µM), hits mostly cytotoxic; HT-1080 IDH1 knockdown viability, ATP luminescence, 48 h
#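 IDH1KD HT-1080 cells, 750/well, RPMI + 5% FBS; compound pinned after 2 h settling; 48 h, 37 °C; CellTiter-Glo luminescence; % activity normalised to DMSO and no-cell wells; curves fitted, classed by r2 and efficacy.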
# TDP1 cell CPT – DT40-hTDP1 cell growth loss with CPT; chicken DT40 Tdp1-/-;hTDP1 cells + 20 nM CPT, ATP luminescence, 48 h; AID 686979; Potency, µM (doses to about 46.2 µM), actives largely listed as inhibitors; 420,000 compounds, 12% hits; also: nearly all actives have a fitted effect of over 55% in size
#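 Chicken DT40 Tdp1-/- cells stably complemented with human TDP1 were seeded at 400 cells/well in medium containing 20 nM camptothecin, exposed to pin-transferred compounds, and grown at 37 °C for at least 48 hr. Viability was read as ATP luminescence.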
# HT1080NT lethal – kills 2HG-producing HT-1080-NT fibrosarcoma cells. HT-1080-NT fibrosarcoma viability, CellTiter-Glo ATP luminescence, 48 h. Potency, µM (titrated, usually from 46.1 µM), usual class: cytotoxic. 360,000 compounds, 1.6% hits. AID 686970;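 also: NT is the 2HG producing partner of a matched IDH1 knockdown line; nearly all actives have a fitted effect of over 55% in size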
#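 Luminescent CellTiter-Glo readout after 48 hours of compound exposure at 37 degrees C defined viability of HT-1080-NT cells. Activity was normalized to DMSO wells and cell-free media wells; concentration-response curves were fitted and assigned curve classes.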
# IL-1B inflam inh – blocks inflammasome-driven IL-1 beta release; THP-1 LPS/ATP IL-1B secretion, AlphaLISA, 16 h; stronger effect = lower value; AID 743279; 360,000 compounds, 4.7% hits; activity change, % at 57.5 µM; in the data active = activity change below about -50%; inconclusive = mostly about -30% to -49%
#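 Secreted IL-1B measured by AlphaLISA bead assay after 16 h compound exposure of THP-1 cells; compounds (final up to 57.5 uM) added 1 h before LPS (250 ng/mL) and ATP (1.25 mM) stimulation; lower signal means less secretion.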
# Numbers stand for hits; i = inactive; ? = inconclusive; nt = no result given. Unless noted, calls follow the shape of the dose curve; as a rule, active = well fitted curve in the direction sought with a large enough effect; inconclusive = small, poorly fitted or top-dose-only effect, or another doubt; inactive = no such curve, though single readings can be large; an effect the other way counts as inactive or inconclusive.
SMILES,12-LOX inh,TDP1 cell noCPT,HT1080 IDH1KD tx,TDP1 cell CPT,HT1080NT lethal,IL-1B inflam inh
COc1ccc(C2CC(=O)Nc3c2c(C)nn3-c2ncnc3nc[nH]c23)cc1OC(C)C (centres undefined),i,nt,nt,nt,nt,nt
CC(=O)c1cccc(NS(=O)(=O)c2cc(-c3cnc(C4CC4)o3)ccc2C)c1,i,5.2µM,23µM,5.8µM,21µM,i
CC(C)(C)n1ncc2c(=O)n(CC(=O)c3ccc(Cl)cc3)cnc21,i,23.1µM,i,23.1µM,i,i
CC1(C)[C@H](Cc2cc(CC3CCCCC3)on2)C[C@@H]1NC(=O)c1ccccc1,i,nt,nt,nt,nt,nt
O=C(NCCc1nc2ccccc2n1CCCOc1ccccc1Cl)C1CCCCC1,nt,7.08µM,nt,10µM,nt,nt
O=C(Cc1ccccc1)N1CCCC1c1ccccc1 (centres undefined),i,?,i,16µM,i,i
CCOc1ccc(CN(C(=O)c2nc(SC)ncc2Cl)C2CCS(=O)(=O)C2)cc1 (centres undefined),i,16µM,nt,i,nt,nt
Cn1c(=N)n(CC(=O)c2ccc(Br)s2)c2ccccc21,i,18µM,?,26µM,26µM,-95
Cc1ccc2c(C(=O)NC3CC3)cnn2c1,i,nt,nt,nt,nt,nt
CS(=O)(=O)c1ccccc1NC(=O)COc1ccccc1C(=O)Nc1ccccc1,?,11µM,i,11µM,i,nt
CN1C(=O)C(Cc2nc3ccccc3c(=O)n2CCCO)c2ccccc21 (centres undefined),i,nt,nt,nt,nt,nt
CCc1c(C)sc(NC(=O)CSc2ccccc2)c1C#N,i,nt,nt,nt,nt,nt
CS(=O)(=O)N1CCC(C2CCN(C(=O)c3ccc(Cl)s3)C2)CC1 (centres undefined),i,nt,nt,nt,nt,nt
COc1cc(/C=C/C(=O)OCC(=O)Nc2ccc(Cl)cn2)ccc1O,i,i,i,i,i,i
O=C(O)c1cc(-c2ccco2)nc2cc3ccccc3cc12,20µM,i,i,i,i,i
CCOC(=O)c1c(NC(=O)c2ccco2)sc2c1CCCC2,i,?,i,?,i,i
